Hits are enriched below; roughly 10% of the tested compounds scored in any of these assays.
PNC inhibitor: blocks assembly of the perinucleolar compartment; PC3M PTB-GFP, PNC prevalence imaging, 16 h; stronger effect = lower value; activity change (PNC), negative = inhibition, % at 10 µM; 140,000 compounds, 3.1% hits; AID 2417;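 active means readout at or below -70, meaning at least 70% loss of cells showing the perinucleolar compartment, a nuclear body marking cancer cells; inconclusive means readout between -30 and a set limit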;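 further: plate controls were DMSO wells for no effect and camptothecin positive control wells for full effect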
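Compounds are pinned in duplicate onto adhered PC3M cells stably expressing GFP-tagged PTB and incubated 16 h at 37 C. Cells are then fixed, nuclei stained with Hoechst, and PNC-positive cells counted.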
IMPase inh: cell-permeable inhibitors of inositol monophosphatase (IMPase); CHO-M1 cells, IP1 accumulation, HTRF TR-FRET ratio; inhibition (IP1 accumulation), % at 46.1 µM; AID 901; P97697; 120,000 tested, under 10 active; active means well fitted curve in the direction sought with a large enough effect in the signal ratio, not every such curve was filed as active; inconclusive means small, poorly fitted or top-dose-only effect, or a change in a side signal; inactive means no such curve, though single readings can be large or run the other way; the % refers to the signal ratio;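 further: cells stimulated with carbachol in lithium chloride buffer; plate controls were DMSO basal wells for no effect and reference inhibitor wells for full effect; higher means more IMPase inhibition seen as more IP1 and lower FRET ratio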
Target sequence (P97697 whole entry, looked up): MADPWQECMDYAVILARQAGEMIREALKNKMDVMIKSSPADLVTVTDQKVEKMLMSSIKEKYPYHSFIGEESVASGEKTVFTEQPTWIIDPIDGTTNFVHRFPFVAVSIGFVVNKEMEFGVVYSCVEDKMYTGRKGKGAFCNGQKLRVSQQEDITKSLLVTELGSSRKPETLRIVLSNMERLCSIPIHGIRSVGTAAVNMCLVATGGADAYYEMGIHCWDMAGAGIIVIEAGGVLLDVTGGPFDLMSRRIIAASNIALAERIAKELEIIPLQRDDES
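Elevated IP1 in lysates lowers TR-FRET signal (665/620 ratio and 620 channel reported). Cells were CHO-M1, given carbachol (50 uM as added) plus 50mM LiCl, pH 7.4, 30 min, 37C; compounds titrated up to 46 uM; AC50 by Hill equation.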
LMNA splice mod: changes lamin A minigene splicing in HeLa cells | HeLa LMNA splicing GFP/RFP minigene ratio, 48 h | Potency, µM (doses to about 46.1 µM), for the others: top-dose ratio change, negative = inhibition, actives largely listed as inhibitors | 200,000 compounds, 0.01% hits | AID 1487; active means well fitted inhibition curve with a large enough effect in the signal ratio, with a control signal flat, not every such curve was filed as active; inconclusive means small, poorly fitted or top-dose-only effect, or effect the other way, or a change in a side signal; the % refers to the signal ratio; further: potency means the concentration at half of the fitted maximal effect
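S3 HeLa cells stably expressing lamin A-EGFP splicing minigene plus DsRed2, 600 cells/well, 48 h compound exposure at 37C. Laser-scanning cytometry; analysed as GFP (500-530 nm)/RFP (575-640 nm) total intensity ratio; 0.5% DMSO vehicle.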
ALDH1A1 inh: inhibitors of human aldehyde dehydrogenase 1A1 | P00352 | Purified ALDH1A1, NADH fluorescence, propionaldehyde substrate | Potency, µM (doses to about 75.3 µM), for the others: at the highest dose activity, negative = inhibition, actives largely listed as inhibitors | 220,000 compounds, 7.3% hits | AID 1030;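 further: potency means the concentration at half of the fitted maximal effect; plate controls were no enzyme wells and a reference inhibitor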
HPGD block: HPGD (human) dehydrogenase inhibition. 150,000 compounds, 4.3% hits. P15428. purified HPGD, NADH fluorescence kinetic, PGE2 substrate. Potency, µM, for inactives: top-dose activity change, negative = inhibition, actives largely listed as inhibitors; further: potency means the concentration at half of the fitted maximal effect
Target sequence (P15428 whole entry, looked up): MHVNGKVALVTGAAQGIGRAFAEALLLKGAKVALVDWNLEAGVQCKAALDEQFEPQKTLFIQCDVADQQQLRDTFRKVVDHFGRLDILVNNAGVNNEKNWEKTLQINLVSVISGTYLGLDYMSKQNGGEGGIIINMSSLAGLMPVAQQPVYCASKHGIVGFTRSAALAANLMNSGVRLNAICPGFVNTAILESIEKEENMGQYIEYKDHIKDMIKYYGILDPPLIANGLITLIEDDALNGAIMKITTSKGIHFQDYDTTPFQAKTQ
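20 nM HPGD preincubated 15 min at room temperature with compound in 50 mM Tris-HCl pH 8, 0.01% Tween 20. Started with 1 mM NAD+ and 30 uM prostaglandin E2; NADH fluorescence (360/450 nm) read 5 times over 30-s intervals, last minus first.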
Luc counter: counter-screen: inhibitors of Kinase-Glo firefly luciferase. 200,000 compounds, 0.28% hits. Potency, µM (titrated, usually from 38.3 µM), without a hit: at the highest dose activity change, negative = inhibition, most hits filed as inhibitors. Kinase-Glo luciferase, ATP luminescence, 8 min. AID 1379. Q27757; active means well fitted inhibition curve with a large enough effect; inconclusive means small, poorly fitted or top-dose-only effect; further: potency means the concentration at half of the fitted maximal effect; nearly all actives have a fitted effect of over 60% in size
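Light output from Kinase-Glo luciferase with luciferin and 10 uM ATP in 50 mM imidazole pH 7.2, KCl, MgCl2, Tween 20, BSA; compound pin-delivered, 8-min ambient incubation, then luminescence read.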
Active calls of the source: *; ? = inconclusive; · = not tested or not shown; ! = not confirmed by another sample; [ ] = remark or other dose. Unless noted, the call rests on the fitted dose curve; in most records, active means well fitted inhibition curve with a large enough effect (not every such curve was filed as active); inconclusive means small, poorly fitted or top-dose-only effect, or another doubt; inactive means no such curve, though single readings can be large or run the other way. Unless noted, on the % scale 0 is the no-effect control and ±100 the full control effect.

SMILES	PNC inhibitor	IMPase inh	LMNA splice mod	ALDH1A1 inh	HPGD block	Luc counter
COc1ccc(NC(=O)CSc2nc(-c3cc(OC)c(OC)c(OC)c3)[nH]c2-c2ccc(F)cc2)cc1	·	28	·	·	·	·
O=C1CC(N2CCC(c3nc4ccccc4[nH]3)CC2)C(=O)N1c1ccccc1F (stereo not given)	·	·	-11%[46 µM]	10µM*	·	-1%
CNC(=O)[C@H]1O[C@@H](n2cnc3c(NCc4cccc(I)c4)nc(Cl)nc32)[C@H](O)[C@@H]1O	·	·	·	-10%	·	·
N#CC1=C2SCN(Cc3ccco3)CN2C(=O)CC1c1cccc2ccccc12 (stereo not given)	3	2	10%	?	?	-2%
Cc1c(NC(=S)N/N=C/C=C/c2ccc([N+](=O)[O-])cc2)c(=O)n(-c2ccccc2)n1C	-109*	·	-3%	-11%	-14%	-8%
Cc1ccccc1C(=O)Nc1nc(=S)ss1	?	-2	-7%	3.2µM*	14µM*	-3%
c1ccc(CCc2nn3c(Cn4cnc5ccccc54)nnc3s2)cc1	7	3	-25%	3.5µM*	16µM*	6%
COc1ccc(N2C(=O)CSC23CCCCC3)cc1	306	-6	-10%	14µM*	-16%	1%
NC(N)=N/N=C/c1ccccc1	18	3	-3%	-4%	-8%	1%
Cc1ccc2c(c1)c(=O)c1ccccc1n2CCCC(=O)Nc1ccc(C)c(C)c1	·	4	·	·	·	·
O=C(CCCc1ccccc1)NCc1cn2ccsc2n1	23	-1	-9%	3%	-16%	3%
COc1ccc(CN2CCN(S(=O)(=O)c3ccc(C)cc3)CC2)cc1Br	?	-2	-15%	20µM*	-7%	-3%
Cc1nc(NS(=O)(=O)c2ccccc2)sc1C(C)(C)C	?	·	?	5µM*	-10%	1%
O=C(CSc1nc2ccccc2n1-c1ccccc1)Nc1ncc(Cl)cc1Cl	-107*	-8	?	2%	-7%	2%
COc1ccc(-c2ccc3c(N)c(C(=O)NCc4ccc(Cl)cc4)sc3n2)cc1	·	-8	·	·	·	·
CCC(C)NC(=O)Cn1c(=O)n(CCCC(=O)NCc2ccc(C)cc2)c(=O)c2ccccc21 (stereo not given)	·	-2	·	·	·	·
CCOC(=O)C1=C(C)NC2=C(C1c1ccc([N+](=O)[O-])cc1)S(=O)(=O)c1ccccc12 (stereo not given)	1	2	?	2.5µM*	-24%	25%
COc1ccc2c(c1)-c1nc(NC(=O)c3cccc(Br)c3)sc1CC2	·	9	·	·	·	·
COc1cc(/C=C2/C(=O)c3cccc([N+](=O)[O-])c3C2=O)c(Br)cc1O	1	·	?	8.9µM*	1.4µM*	11µM*
COC(=O)c1sccc1S(=O)(=O)N(CC(=O)Nc1cccc(C)c1C)c1ccc(C)c(C)c1	·	·	-24%[46 µM]	·	·	·
N#Cc1c(Cl)c(Cl)c2nnc(-c3ccc(Br)cc3)n2c1Cl	42	0	11%	?	13µM*	-1%
O=C1CC(C2CCCO2)C(=O)N1c1ccc(Cl)c(Cl)c1 (stereo not given)	·	·	-6%[46 µM]	-7%	·	-1%
COC(=O)C1(CC(C)C)C=C2C(=C(C(C)C)C(=O)C2C)CN1 (stereo not given)	·	·	·	35µM*	?	-2%
COc1ccc(-c2nc3c(c4c2C[C@H](c2ccccc2)OC4)CN(C(=O)N[C@@H](C)c2ccccc2)CC3)c(C)c1	·	·	-3%[9.22 µM]	3.5µM*	-13%	-1%[7.66 µM]
CN(C)c1ccc(/C=C/c2cc[n+]([O-])cc2)cc1	?	-20	11%	0%	-14%	-2%
SMILES	PNC inhibitor	IMPase inh	LMNA splice mod	ALDH1A1 inh	HPGD block	Luc counter
O=C(ON=C1CCN(c2ccc([N+](=O)[O-])cc2)CC1)c1ccccc1	24	3	0%	?	-6%	-2%
CC(=O)SC(C)CC(=O)Nc1ccccc1 (stereo not given)	14	?	10%	6%	-29%	-1%
CC1CCCCN1C(=O)CSc1nc2cc3c(cc2c(=O)n1Cc1ccc2c(c1)OCO2)OCO3 (stereo not given)	-87*	-10	1%	22µM*	-27%	2%
CC(=O)n1cc([C@@H]2C=C(C(=O)Nc3ccccc3)O[C@H](OCCCCO)C2)c2ccccc21	·	·	·	13µM*	·	·
O=C1/C(=C/c2ccccc2)SC(=S)N1N1C(=O)C2CC2C1=O (stereo not given)	·	·	·	1%	·	-3%
COC(CNC(=O)CNC(=S)N(Cc1ccccc1)Cc1cccnc1)OC	·	·	·	-12%	·	4%
CC(=O)c1sc(-c2ccc(Cl)cc2)nc1C	·	·	-4%[46 µM]	3%	·	-3%
COC(=O)COC(=O)c1ccc(-n2nnnc2SC)cc1	-7	2	9%	?	-27%	-11%
Cc1ccc2occ(C3NC(C(=O)O)CS3)c(=O)c2c1 (stereo not given)	?	·	-28%	?	-12%	1%
Cn1cccc1/C=N/N1CCN(c2ccccc2)CC1	·	·	4%[46 µM]	14µM*	·	1%
CCNC(=O)/C(C#N)=C/c1c(N2CCOCC2)nc2ccccn2c1=O	22	·	-6%	?	?	3%
CC[C@H](C)[C@@H](NC(=O)O[C@@H]1C(=O)c2cc(Br)ccc2O[C@H]1c1ccc2c(c1)OCO2)C(=O)OC	36	·	12%	25µM*!	-5%	0%
Cc1cc(C)cc(NC2=C(c3ccccc3)C(=O)c3ccccc32)c1	·	3	·	·	·	·
Nc1ncnc(Sc2ccc(Cl)cc2)c1[N+](=O)[O-]	-103*	·	?	4%	-5%	-2%
COc1ccc(-c2csc3ncn(-c4ccccc4)c(=O)c23)cc1OC	·	·	·	7.9µM*	·	-2%
CCCC(=O)OCC(=O)Nc1ccc2[nH]c(=O)[nH]c2c1	·	·	·	-5%	·	-4%
CC(=O)c1cccc(NC(=S)NC(=O)c2ccc(Cl)cc2)c1	-17	·	?	25µM*	-21%	1%
CSc1ccc(CNC(=O)c2sc3ncnc(N(C)C4CCCCC4)c3c2C)cc1	·	·	10%[46 µM]	·	·	·
Cn1c(=O)n(C)c2cc(NS(=O)(=O)c3ccc(C(C)(C)C)cc3)c(NCc3ccccc3)cc21	·	-3	·	·	·	·
CCCc1nn2c(=O)cc(COC(=O)c3ccccc3NC(=O)c3ccc(OCC)cc3)nc2s1	·	·	6%[46 µM]	·	·	·
O=[N+]([O-])c1ccccc1/C=N/NC1=NCCCCC1	54	?	6%	?	-18%	1%
CN1CCN(C(=O)c2cc(-c3cccc(Cl)c3)on2)CC1	-26	-1	3%	4.5µM*	·	·

Bioassay records deposited in PubChem BioAssay by National Center for Advancing Translational Sciences (NCATS).
